Results published in the supplement of paper PMC11732987, “Enantioselective OTUD7B fragment discovery through chemoproteomics screening and high-throughput optimisation” (Communications Chemistry, 2025).

Tests used:
Experiment in all cases: log2 ratio of Biotin-Ahx-Ub-VS probe labelling (fragment/DMSO); higher = less target engagement (more negative = stronger competition), active = hit call of the paper (q ≤ 0.05, log2 ratio ≤ -1)
Conditions in all cases: compound concentration: 200 uM; treatment time: 3 h
USP19 = molecular target: T1, USP19 (UniProt O94966)
T1 sequence (whole entry): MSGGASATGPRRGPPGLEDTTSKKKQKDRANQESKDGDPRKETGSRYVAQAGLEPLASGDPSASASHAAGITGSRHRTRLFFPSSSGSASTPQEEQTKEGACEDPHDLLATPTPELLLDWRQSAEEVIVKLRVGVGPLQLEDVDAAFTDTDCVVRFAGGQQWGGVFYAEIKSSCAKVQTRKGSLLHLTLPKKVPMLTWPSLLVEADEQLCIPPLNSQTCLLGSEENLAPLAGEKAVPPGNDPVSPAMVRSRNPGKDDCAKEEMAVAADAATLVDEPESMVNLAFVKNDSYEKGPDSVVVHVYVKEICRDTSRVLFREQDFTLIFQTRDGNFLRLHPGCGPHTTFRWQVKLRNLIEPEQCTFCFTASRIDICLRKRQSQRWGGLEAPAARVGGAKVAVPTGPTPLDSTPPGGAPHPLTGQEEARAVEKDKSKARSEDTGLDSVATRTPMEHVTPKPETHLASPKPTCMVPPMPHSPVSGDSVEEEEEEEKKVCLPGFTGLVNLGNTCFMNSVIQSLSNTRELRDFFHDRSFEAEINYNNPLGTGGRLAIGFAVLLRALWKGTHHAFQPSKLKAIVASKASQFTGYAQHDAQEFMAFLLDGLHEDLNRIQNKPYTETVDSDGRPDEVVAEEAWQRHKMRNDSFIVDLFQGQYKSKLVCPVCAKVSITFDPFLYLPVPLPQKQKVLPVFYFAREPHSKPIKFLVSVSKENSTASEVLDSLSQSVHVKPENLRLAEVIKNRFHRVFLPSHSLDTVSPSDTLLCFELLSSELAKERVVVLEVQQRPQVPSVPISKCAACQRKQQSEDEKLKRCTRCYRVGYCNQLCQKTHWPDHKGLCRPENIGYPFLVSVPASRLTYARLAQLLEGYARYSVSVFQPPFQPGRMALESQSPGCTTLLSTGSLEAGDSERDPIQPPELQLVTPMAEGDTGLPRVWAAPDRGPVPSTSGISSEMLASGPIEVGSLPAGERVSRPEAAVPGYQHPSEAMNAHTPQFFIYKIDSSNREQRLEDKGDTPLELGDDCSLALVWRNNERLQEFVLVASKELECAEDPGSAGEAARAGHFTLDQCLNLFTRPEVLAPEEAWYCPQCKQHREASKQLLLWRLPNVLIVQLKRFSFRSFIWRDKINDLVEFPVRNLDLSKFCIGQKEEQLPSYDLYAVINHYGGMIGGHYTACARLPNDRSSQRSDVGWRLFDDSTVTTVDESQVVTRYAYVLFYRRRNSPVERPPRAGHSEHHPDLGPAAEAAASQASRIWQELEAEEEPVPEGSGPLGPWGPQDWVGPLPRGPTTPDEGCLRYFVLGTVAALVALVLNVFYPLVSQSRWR
In short: (§1)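 The table lists average log2 ratios of fragment over vehicle, from an unpaired t-test on global-median-normalised Spectronaut label-free quantities. Proteins with ≥2 unique peptides were used. Samples were HEK293T lysate (495 µg) treated in triplicate with fragment at 200 µM or vehicle for 3 h, then with Biotin-Ahx-Ub-VS (0.5 µM final) for 1 h, with labelled DUBs NeutrAvidin-enriched and run by diaPASEF LC-MS/MS.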

USP22 = molecular target: T2, USP22 (UniProt Q9UPT9)
T2 sequence (whole entry): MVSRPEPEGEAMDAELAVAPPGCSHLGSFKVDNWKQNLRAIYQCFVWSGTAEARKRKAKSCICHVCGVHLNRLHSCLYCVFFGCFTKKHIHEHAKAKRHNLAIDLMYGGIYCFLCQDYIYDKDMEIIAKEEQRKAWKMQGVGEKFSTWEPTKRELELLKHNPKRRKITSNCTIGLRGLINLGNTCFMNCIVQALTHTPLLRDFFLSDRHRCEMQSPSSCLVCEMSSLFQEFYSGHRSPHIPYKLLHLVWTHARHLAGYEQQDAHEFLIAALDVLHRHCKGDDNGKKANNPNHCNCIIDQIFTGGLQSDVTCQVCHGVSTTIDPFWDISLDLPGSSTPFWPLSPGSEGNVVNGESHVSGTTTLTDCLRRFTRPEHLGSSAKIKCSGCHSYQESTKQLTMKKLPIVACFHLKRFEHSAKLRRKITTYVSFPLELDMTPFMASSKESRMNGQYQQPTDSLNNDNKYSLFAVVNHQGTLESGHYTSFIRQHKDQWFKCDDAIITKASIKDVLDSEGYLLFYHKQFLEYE
In short: as §1

USP24 = USP24 (UniProt Q9UPU5)
Chain of USP24 (Q9UPU5 whole entry): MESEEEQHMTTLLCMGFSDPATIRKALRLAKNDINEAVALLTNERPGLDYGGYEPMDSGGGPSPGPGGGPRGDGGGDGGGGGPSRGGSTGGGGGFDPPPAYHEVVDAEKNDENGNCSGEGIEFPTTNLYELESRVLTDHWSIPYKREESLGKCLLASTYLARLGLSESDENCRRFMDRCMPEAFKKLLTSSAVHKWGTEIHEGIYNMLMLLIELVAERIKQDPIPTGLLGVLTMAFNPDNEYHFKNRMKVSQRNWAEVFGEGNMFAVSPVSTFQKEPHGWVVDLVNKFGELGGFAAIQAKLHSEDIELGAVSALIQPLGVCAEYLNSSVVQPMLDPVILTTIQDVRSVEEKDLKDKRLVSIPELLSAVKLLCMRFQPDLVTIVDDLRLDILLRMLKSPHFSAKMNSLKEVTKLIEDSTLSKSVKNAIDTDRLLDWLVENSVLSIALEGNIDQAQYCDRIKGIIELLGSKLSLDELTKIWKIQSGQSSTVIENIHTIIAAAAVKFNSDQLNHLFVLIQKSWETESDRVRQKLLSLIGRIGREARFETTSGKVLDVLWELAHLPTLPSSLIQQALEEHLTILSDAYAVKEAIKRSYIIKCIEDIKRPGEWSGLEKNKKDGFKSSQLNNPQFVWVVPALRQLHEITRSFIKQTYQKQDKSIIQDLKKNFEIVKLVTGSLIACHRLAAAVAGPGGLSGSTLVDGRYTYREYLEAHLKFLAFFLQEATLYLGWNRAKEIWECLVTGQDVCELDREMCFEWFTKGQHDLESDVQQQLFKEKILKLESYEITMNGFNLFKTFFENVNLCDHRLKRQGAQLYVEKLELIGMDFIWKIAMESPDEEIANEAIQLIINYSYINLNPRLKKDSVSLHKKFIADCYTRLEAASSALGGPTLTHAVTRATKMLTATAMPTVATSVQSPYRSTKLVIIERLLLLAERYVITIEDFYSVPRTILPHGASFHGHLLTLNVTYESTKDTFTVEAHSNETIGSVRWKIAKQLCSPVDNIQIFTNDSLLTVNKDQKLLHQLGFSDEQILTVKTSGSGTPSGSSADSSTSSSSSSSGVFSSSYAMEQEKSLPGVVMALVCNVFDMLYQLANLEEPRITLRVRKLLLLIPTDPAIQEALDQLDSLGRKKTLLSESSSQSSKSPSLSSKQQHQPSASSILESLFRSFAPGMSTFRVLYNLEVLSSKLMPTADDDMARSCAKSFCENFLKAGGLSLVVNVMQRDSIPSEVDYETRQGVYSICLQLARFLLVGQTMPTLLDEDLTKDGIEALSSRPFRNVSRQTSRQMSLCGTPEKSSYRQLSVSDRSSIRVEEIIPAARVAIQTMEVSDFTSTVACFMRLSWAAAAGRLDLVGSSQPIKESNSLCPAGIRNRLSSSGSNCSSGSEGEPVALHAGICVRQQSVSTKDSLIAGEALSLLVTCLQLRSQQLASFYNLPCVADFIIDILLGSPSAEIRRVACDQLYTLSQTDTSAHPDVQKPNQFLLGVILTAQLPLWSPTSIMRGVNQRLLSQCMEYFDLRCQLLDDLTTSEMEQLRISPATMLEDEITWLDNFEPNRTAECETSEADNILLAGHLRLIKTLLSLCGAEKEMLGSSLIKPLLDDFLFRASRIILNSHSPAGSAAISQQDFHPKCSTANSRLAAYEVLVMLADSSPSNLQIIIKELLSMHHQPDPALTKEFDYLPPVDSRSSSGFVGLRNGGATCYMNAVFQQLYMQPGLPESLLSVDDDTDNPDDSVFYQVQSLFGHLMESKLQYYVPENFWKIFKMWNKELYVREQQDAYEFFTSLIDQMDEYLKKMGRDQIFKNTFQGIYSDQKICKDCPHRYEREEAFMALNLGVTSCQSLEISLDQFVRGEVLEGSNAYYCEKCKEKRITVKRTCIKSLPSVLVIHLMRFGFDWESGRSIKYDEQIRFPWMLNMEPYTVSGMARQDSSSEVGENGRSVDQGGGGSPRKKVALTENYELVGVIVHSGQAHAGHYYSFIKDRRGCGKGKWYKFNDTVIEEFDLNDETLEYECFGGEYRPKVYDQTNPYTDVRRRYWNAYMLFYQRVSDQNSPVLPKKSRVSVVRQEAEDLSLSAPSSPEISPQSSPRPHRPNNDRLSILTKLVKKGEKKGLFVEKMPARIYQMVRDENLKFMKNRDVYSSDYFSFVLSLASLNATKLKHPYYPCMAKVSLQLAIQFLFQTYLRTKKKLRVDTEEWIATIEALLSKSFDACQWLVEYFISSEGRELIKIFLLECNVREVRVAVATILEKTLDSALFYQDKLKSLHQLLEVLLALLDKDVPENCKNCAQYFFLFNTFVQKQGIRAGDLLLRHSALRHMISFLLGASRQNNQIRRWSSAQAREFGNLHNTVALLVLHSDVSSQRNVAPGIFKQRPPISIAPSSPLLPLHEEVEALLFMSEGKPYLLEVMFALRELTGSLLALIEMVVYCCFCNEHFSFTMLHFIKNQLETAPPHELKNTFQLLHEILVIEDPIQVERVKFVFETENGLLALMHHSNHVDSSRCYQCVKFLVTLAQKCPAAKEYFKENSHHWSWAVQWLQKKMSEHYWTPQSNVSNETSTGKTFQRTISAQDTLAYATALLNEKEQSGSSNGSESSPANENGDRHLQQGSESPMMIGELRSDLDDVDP
In short: as §1

USP25 = molecular target: T3, USP25 (UniProt Q9UHP3)
T3 sequence (whole entry): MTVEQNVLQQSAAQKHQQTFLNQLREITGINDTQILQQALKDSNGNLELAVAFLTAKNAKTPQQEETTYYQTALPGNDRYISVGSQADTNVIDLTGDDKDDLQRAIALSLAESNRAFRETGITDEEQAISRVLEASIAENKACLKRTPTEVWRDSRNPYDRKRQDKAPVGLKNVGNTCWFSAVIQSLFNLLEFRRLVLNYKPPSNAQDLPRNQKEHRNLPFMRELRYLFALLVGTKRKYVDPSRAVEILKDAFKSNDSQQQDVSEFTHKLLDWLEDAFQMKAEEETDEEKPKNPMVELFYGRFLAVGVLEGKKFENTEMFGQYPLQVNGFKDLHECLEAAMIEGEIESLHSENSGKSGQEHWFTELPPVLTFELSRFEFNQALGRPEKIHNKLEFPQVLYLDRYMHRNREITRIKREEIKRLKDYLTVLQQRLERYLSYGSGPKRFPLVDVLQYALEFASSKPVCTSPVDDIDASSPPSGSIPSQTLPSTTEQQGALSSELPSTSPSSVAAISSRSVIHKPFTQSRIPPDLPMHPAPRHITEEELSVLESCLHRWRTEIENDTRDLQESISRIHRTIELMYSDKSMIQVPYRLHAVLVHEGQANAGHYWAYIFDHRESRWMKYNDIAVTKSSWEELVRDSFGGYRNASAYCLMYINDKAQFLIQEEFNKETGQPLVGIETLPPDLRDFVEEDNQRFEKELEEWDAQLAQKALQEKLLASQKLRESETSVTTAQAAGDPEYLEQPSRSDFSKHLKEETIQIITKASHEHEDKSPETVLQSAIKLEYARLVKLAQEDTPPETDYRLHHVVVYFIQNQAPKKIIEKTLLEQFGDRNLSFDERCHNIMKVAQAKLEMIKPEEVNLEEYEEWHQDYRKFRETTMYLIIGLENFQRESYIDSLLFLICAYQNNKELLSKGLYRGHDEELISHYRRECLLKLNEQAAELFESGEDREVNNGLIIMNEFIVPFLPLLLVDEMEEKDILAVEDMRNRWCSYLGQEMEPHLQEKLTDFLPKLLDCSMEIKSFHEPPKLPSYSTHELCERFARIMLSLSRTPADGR
In short: as §1

USP28 = molecular target: T4, USP28 (UniProt Q96RU2)
T4 sequence (whole entry): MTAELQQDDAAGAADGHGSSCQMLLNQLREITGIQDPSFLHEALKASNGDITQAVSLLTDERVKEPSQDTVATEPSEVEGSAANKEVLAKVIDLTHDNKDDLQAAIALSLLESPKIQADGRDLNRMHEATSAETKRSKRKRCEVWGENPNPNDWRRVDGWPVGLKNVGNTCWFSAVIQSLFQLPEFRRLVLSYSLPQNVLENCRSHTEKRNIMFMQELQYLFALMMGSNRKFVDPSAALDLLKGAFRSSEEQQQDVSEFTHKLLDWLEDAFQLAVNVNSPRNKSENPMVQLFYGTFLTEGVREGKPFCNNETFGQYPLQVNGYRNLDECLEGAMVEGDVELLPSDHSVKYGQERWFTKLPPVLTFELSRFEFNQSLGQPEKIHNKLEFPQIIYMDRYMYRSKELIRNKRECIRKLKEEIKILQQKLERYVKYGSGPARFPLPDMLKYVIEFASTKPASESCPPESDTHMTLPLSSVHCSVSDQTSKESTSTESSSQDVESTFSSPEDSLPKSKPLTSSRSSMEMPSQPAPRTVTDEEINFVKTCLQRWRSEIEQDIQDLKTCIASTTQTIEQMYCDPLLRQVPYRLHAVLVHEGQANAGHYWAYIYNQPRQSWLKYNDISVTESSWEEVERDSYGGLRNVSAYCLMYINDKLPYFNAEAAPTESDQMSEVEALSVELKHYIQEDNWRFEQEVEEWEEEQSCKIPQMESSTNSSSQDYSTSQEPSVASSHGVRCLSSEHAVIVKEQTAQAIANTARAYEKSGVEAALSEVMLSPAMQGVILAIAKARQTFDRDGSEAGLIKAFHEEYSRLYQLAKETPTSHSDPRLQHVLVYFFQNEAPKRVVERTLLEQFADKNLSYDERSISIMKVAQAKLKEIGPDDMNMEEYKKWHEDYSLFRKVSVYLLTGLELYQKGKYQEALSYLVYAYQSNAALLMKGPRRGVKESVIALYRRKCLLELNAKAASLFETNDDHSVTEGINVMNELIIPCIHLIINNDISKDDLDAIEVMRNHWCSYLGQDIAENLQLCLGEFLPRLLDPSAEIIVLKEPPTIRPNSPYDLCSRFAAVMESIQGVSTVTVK
In short: as §1

Measured: log2 ratio of Biotin-Ahx-Ub-VS probe labelling

CN1c2ccccc2C(NC(=O)CCl)CS1(=O)=O (stereo not given)
inactive: USP19 -0.159 | USP22 -0.303 | USP24 -0.201 | USP25 -0.52 | USP28 -0.788
